Cycloheximide cs – counter-screen hit for Shiga toxin inhibitors, cycloheximide; cell reporter, cycloheximide protein synthesis inhibition counterscreen; max response, %; hit rate 12% among 300,000; in the data active means max response mostly above about 13%, no sharp cut-off; inactive means mostly below about 14%; further: read at 38.3 µM for the half of the compounds with a filed dose
Shiga toxin inh – Shiga toxin inhibition | Vero cells, Shiga toxin protein synthesis inhibition reporter | inhibition, % at 38.7 µM | hit rate 9.2% among 290,000 | AID 2315; in the data active means inhibition mostly above about 28%, no sharp cut-off; inactive means mostly below about 43%
SARS PLP yeast – blocks SARS-CoV papain-like protease in a yeast assay. S. cerevisiae expressing SARS-CoV PLpro, growth rescue. Potency, µM (series often up to 32.9 µM), usual class: activators. hit rate 0.19% among 330,000; calls by dose curve; further: nearly all actives have a fitted effect of over 55% in size
Pf growth 96h – P. falciparum growth inhibition at 96 hours; P. falciparum luciferase reporter growth, 96 h; Potency, µM (top dose mostly 28.7 µM), usual class: inhibitors; hit rate 6.9% among 320,000
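Two-generation exposure (96 h) targets delayed-death phenotype. Reporter parasites carrying integrated firefly luciferase, in red cells at 2% hematocrit and 0.05% parasitemia final, kept at 37 C, 5% CO2; luminescence loss indicates inhibition.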
Pf growth 48h – inhibits P. falciparum growth in the first generation, 48 h; P. falciparum luciferase growth in erythrocytes, 48 h; Potency, µM (doses to about 28.7 µM), most hits filed as inhibitors; hit rate 5.9% among 310,000; AID 504832
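Luciferase-expressing parasites in RBCs, 2% Hct / 0.1% parasitemia final; RPMI 1640 + 0.5% Albumax; 37 C, 5% CO2, one generation; luminescence read-out, lower signal = inhibition.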
NS1 inh – influenza NS1 inhibition; hit rate 0.4% among 270,000; Potency, µM (top dose mostly 46.1 µM); AID 2326; calls by dose curve; further: actives are rising curves; nearly all actives have a fitted effect of over 50% in size
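S. cerevisiae expressing influenza A NS1, grown in glucose, washed, then diluted 1:100 into pH 6.0 -URA galactose medium with 23 nl compound. Growth recovery read as OD600; NS1-free strain serves as control.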
Large screens that a line does not name were inactive. In the library only some 21% were active in any assay of this set; here they are far more common. Unless noted, the call rests on the fitted dose curve; in most records, active means well fitted inhibition curve with a large enough effect; inconclusive means small, poorly fitted or top-dose-only effect, or another doubt; inactive means no such curve, though single readings can be large or run the other way.

COc1ccc(CN2CNc3c(c(=O)n(C)c(=O)n3C)C2)cc1	Pf growth 96h inconclusive
O=C(N/N=C(\c1ccccc1)c1cccnc1)c1cccc(F)c1	Pf growth 96h inconclusive, Pf growth 48h 1.85µM
CCOC(=O)C1(Cc2cccc(Cl)c2)CCCN(C(=O)c2c(CC)noc2C)C1 (centres undefined)	Cycloheximide cs 41, Shiga toxin inh 24, Pf growth 96h inconclusive, Pf growth 48h inconclusive
CCC(=O)Nc1ccc(NC(=O)CCc2ccccc2)cn1	Pf growth 96h inconclusive (no result: Shiga toxin inh)
CCCc1cc(C(=O)Cc2ccc(F)cc2)c(O)cc1O	none (no result: Pf growth 96h)
O=C(O)c1cc(S(=O)(=O)Nc2ccc3c(c2)OCCO3)c(Cl)cc1Cl	Cycloheximide cs 73, Shiga toxin inh 137, Pf growth 96h inconclusive
O=C1Oc2ccccc2C(=O)C1C(CC(O)c1ccc(-c2ccc(Br)cc2)cc1)c1ccccc1 (centres undefined)	none (no result: Cycloheximide cs, Shiga toxin inh, SARS PLP yeast, NS1 inh)
COc1cc(C=O)ccc1OCc1cccc(Br)c1	Cycloheximide cs 47, Shiga toxin inh 70
CCOC(=O)C1=C(C)Nc2ccccc2N=C1NC(=O)c1ccc(Cl)c(S(=O)(=O)N2CCCC2)c1	Pf growth 96h inconclusive, Pf growth 48h inconclusive (no result: NS1 inh)
Cc1sc2nc(CN3CCCC3)nc(NCc3ccncc3)c2c1C	Pf growth 96h inconclusive, Pf growth 48h inconclusive (no result: NS1 inh)
COc1cc(C(CC(=O)N2CCOCC2)c2c(OC)cc(OC)c3ccc(=O)oc23)cc(OC)c1OC (centres undefined)	Pf growth 96h inconclusive, Pf growth 48h inconclusive
O=C(Cn1cnc2ccc(Cl)cc2c1=O)NC1CCS(=O)(=O)C1 (centres undefined)	none (no result: Cycloheximide cs, Shiga toxin inh, NS1 inh)
Cc1ccc(COc2ccc(/C=N/NC(=O)c3ccc(CN4CCOCC4)cc3)cc2)cc1	Pf growth 96h inconclusive
CCCCCc1cc(=O)oc2c(C(CCN(CC)CC)c3cc(OC)c(OC)c(OC)c3)c(OC)cc(OC)c12 (centres undefined)	Pf growth 96h 3.7µM, Pf growth 48h 13.1µM
O=C(Nc1cccc(NC(=O)c2ccc3c(c2)OCO3)c1)c1ccccc1	Cycloheximide cs 23.5 (no result: NS1 inh)
NC(=O)Cn1nnc(-c2ccc(C(F)(F)F)cc2)n1	Shiga toxin inh 32
Cc1cc(SCC(=O)c2ccccc2)nc(C)n1	Cycloheximide cs 32, Shiga toxin inh 117
CC1(C)CC(NC(=O)c2c(N)no[n+]2[O-])CC(C)(C)N1	Pf growth 48h inconclusive (no result: NS1 inh)
O=S(=O)(Cc1noc(-c2ccc(Cl)cc2)n1)Cc1ccco1	none
Cc1ccc(-n2c(C)cc(C(=O)COC(=O)c3ccc[nH]c3=O)c2C)cc1C	Cycloheximide cs 27, Shiga toxin inh 67, Pf growth 96h inconclusive
Cc1oc(CC(C)C)cc1C(=O)NCCCC(=O)O	Pf growth 96h inconclusive
Cc1nn(CC(=O)NCc2cccs2)c(=O)c2nn(-c3ccccc3)c(C)c12	none
CC1(C)Cc2c(cnn2-c2ccccc2)C(NC(=O)CCN2CCCC2=O)C1 (centres undefined)	Pf growth 96h 15µM
Cc1cc(C(=O)COC(=O)c2ccc[nH]c2=O)c(C)n1-c1ccccc1F	none
N#Cc1cc(Oc2cccc3cccnc23)c(-n2nnc3ccccc32)cc1C#N	Pf growth 48h 1.85µM
Oc1ccc(/C=N/Nc2ccc(C(F)(F)F)cn2)cc1	Cycloheximide cs 37, Shiga toxin inh 124 (no result: NS1 inh)
Cc1ccc(N2CC(C(=O)OCC(=O)c3ccc[nH]3)CC2=O)cc1 (centres undefined)	none (no result: Cycloheximide cs, Shiga toxin inh, NS1 inh)
Cc1cccc(Nc2c([N+](=O)[O-])cc(C(=O)N3CC(=O)Nc4ccccc43)cc2[N+](=O)[O-])c1	Pf growth 96h inconclusive, Pf growth 48h 9.28µM (no result: NS1 inh)
O=C(CSc1nc2c(sc3ccccc32)c(=O)n1-c1ccccc1)NCc1ccco1	Cycloheximide cs 30, Pf growth 48h inconclusive, NS1 inh inconclusive
CCOC(=O)C1(CCCc2ccccc2)CCN(Cc2ccn[nH]2)CC1	Pf growth 48h inconclusive
COc1cc2c(cc1OC)/C(=C/C#N)NC(C)(C)C2	Pf growth 96h inconclusive, Pf growth 48h 9.28µM
CNS(=O)(=O)c1cc(C(=O)NCc2ccco2)ccc1Cl	none (no result: Pf growth 96h)
O=C(OCC(=O)N1CCN(C(=O)c2ccco2)CC1)c1ccccc1OCc1ccccc1	Pf growth 96h 12µM
S=C(NCCc1ccccn1)Nc1ccc(Cl)cc1	Cycloheximide cs 39, Shiga toxin inh 48
Cn1cccc1C(=O)C(=O)Nc1ccc(F)c(F)c1	Cycloheximide cs 45, Shiga toxin inh 82 (no result: NS1 inh)
COC(=O)c1cc(C(=O)Nc2nnc(C3CC3)s2)cc([N+](=O)[O-])c1	Pf growth 96h inconclusive, NS1 inh inconclusive
COc1cnc(-c2ccccn2)nc1Oc1ccc(Cl)cc1	Pf growth 96h 5.22µM, Pf growth 48h 0.37µM
CCSc1ccc([C@@H]2[C@H]3C(=O)N(CC)C(=O)[C@H]3[C@]3(C(=O)OC)CCCCN23)cc1	Pf growth 96h 4.7µM, Pf growth 48h 4.1µM (no result: Cycloheximide cs, Shiga toxin inh, NS1 inh)
Cc1ccc(S(=O)(=O)NC(=O)Nc2ccc(OC(F)F)cc2)cc1	none
Nc1cc(N)nc(SCCc2ccccc2)n1	Cycloheximide cs 16
Brc1ccc(-c2nc3ccccc3s2)s1	Cycloheximide cs 48, Shiga toxin inh 96, SARS PLP yeast inconclusive
CC1CN(C(c2cccs2)c2sc3ncnn3c2O)CC(C)O1 (centres undefined)	Pf growth 96h inconclusive
Cc1ccc(N2C(=O)CN(Cc3sccc3C)C2=S)cc1C	Pf growth 48h 12µM
O=C(COC(=O)COc1ccccc1[N+](=O)[O-])NC1CCCCC1	none (no result: Cycloheximide cs, Shiga toxin inh, NS1 inh)
CCS(=O)(=O)N1CCN(c2ccc(Cl)cc2[N+](=O)[O-])CC1	none
Cc1ccc(CCNC(=O)c2cccc(NC3=NC4CS(=O)(=O)CC4S3)c2)cc1 (centres undefined)	none
O=C1C2C3C=CC(C3)C2C(=O)N1CCCCCCN1C(=O)C2C3C=CC(C3)C2C1=O (centres undefined)	Cycloheximide cs 48.2, Shiga toxin inh 68.1
CCCCNC(=O)C1=C(N)C(C(=O)Nc2ccc(C)c(S(=O)(=O)N3CCCCC3)c2)SC1=Nc1ccc(C)cc1C (centres undefined)	Pf growth 96h 10µM, NS1 inh inconclusive (no result: Pf growth 48h)
CN(C)c1ncccc1-c1nc2ccccc2s1	none
Cc1c(C(=O)N2CCCCC2)c(S(=O)(=O)N2CCc3ccccc32)c(C)n1C	SARS PLP yeast inconclusive, Pf growth 48h inconclusive
CCc1ccccc1Nc1nc(N)nc(COC(=O)CCNS(=O)(=O)c2ccccc2)n1	Pf growth 96h inconclusive, Pf growth 48h 12µM (no result: Cycloheximide cs, Shiga toxin inh, NS1 inh)
C/C(=N/Nc1ccc(C)cc1)C1(C)N(O)C(C)(C)C(c2ccco2)=[N+]1[O-] (centres undefined)	Cycloheximide cs 17 (no result: NS1 inh)
CN(C)C1(CNC(=O)c2ccc(Cl)c(S(=O)(=O)NCc3ccco3)c2)CCCCC1	Cycloheximide cs 23, Pf growth 48h inconclusive (no result: Pf growth 96h)
CCCCc1nc2cc(Cl)ccc2o1	Pf growth 96h inconclusive
O=C(CCC1CCCC1)NCCS(=O)(=O)N1CCN(c2ccccc2)CC1	none (no result: Cycloheximide cs, Shiga toxin inh, NS1 inh)
CCC(c1nnnn1C(C)(C)C)N1CCN(c2cc(Cl)ccc2C)CC1 (centres undefined)	Pf growth 96h 0.15µM, Pf growth 48h inconclusive
CCOC(=O)Cc1nnc(NC(=O)c2cccc(OCC)c2)s1	Pf growth 96h inconclusive
O=C(CN(C(=O)c1ccc(Cl)cc1)C1CCCCC1)Nc1ccc(Cl)c([N+](=O)[O-])c1	Pf growth 96h 9.3µM, Pf growth 48h inconclusive
CCCCc1nc(N2CCN(C(=O)c3ccco3)CC2)c(C#N)c2c1CCCC2	Cycloheximide cs 20.9, Shiga toxin inh 62.5, Pf growth 96h inconclusive, Pf growth 48h 9.28µM
O=C(Oc1ccccc1/C=C\C(=O)c1cc2ccccc2o1)c1ccccc1	Cycloheximide cs 35, Shiga toxin inh 90
CC(CN1CCOCC1)C(=O)O (centres undefined)	Pf growth 96h 9.3µM
